BAZ2B block – BAZ2B (human) inhibition; hit rate 4.4% among 360,000; AlphaScreen BAZ2B-H3K14Ac peptide displacement; Potency, µM (series often up to 114 µM), inactives show top-dose activity change, negative = inhibition, usual class: inhibitors; Q9UIF8; also: potency is read from the fitted curve at half-maximal effect; % is scaled to controls: 0 for no effect and ±100 for the full control effect; nearly all actives have a fitted effect of over 60% in size
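In this displacement format the biotinylated H3(5-23) peptide acetylated at Lys14 serves as ligand at 50 nM, with BAZ2B at 50 nM in PBS pH 7.4 containing 0.01% Tween-20. Donor and acceptor beads are 10 ug/mL final.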
JMJD2A Tudor inh – blocks the human JMJD2A Tudor domain. hit rate 4.4% among 390,000. O75164. AID 504339. AlphaScreen JMJD2A-Tudor / H3K4me3 peptide binding. Potency, µM (titrated, usually from 114 µM), inactives show at the highest dose activity change, negative = inhibition, hits mostly inhibitors; also: potency is read from the fitted curve at half-maximal effect; % is scaled to controls: 0 for no effect and ±100 for the full control effect; nearly all actives have a fitted effect of over 50% in size
G9a inh – G9a (human) methyltransferase inhibition. Q96KQ7. G9a H3K9 monomethylation, AlphaScreen, 2 h. Potency, µM (doses to about 102 µM), without a hit: at the highest dose activity, negative = inhibition, most hits filed as inhibitors. hit rate 8.8% among 350,000; also: potency is read from the fitted curve at half-maximal effect; % is scaled to controls: 0 for no effect and ±100 for the full control effect; nearly all actives have a fitted effect of over 75% in size
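Signal arises when biotinylated H3K9 peptide, once monomethylated, bridges streptavidin donor and antibody-captured acceptor beads. Enzyme at 20 nM was preincubated 15 min with test compounds; peptide 500 nM and SAM 20 uM then reacted for 2 h.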
PLK1 PBD block – blocks phosphopeptide binding to human PLK1 polo-box domain. AID 720504. P53350. Potency, µM, for inactives: max response, negative = inhibition, most hits filed as inhibitors. Plk1 PBD binding of FITC phosphopeptide, fluorescence polarization. hit rate 2.8% among 360,000; also: potency is read from the fitted curve at half-maximal effect; series mostly up to about 57 µM; % is scaled to controls: 0 for no effect and ±100 for the full control effect; nearly all actives have a fitted effect of over 65% in size
PI5P4Ka inh – blocks human PI5P4K alpha kinase activity. P48426. PI5P4Kalpha enzyme, ADP-Glo luminescence, 60 min; stronger effect = lower value. max response, %. hit rate 1.2% among 330,000; active = max response of -50% or lower; inconclusive = between -30% and -50%; inactive = -30% or higher; also: value at the top dose of about 77 µM; % is scaled to controls: 0 for no effect and ±100 for the full control effect
Target sequence (P48426 whole entry, looked up): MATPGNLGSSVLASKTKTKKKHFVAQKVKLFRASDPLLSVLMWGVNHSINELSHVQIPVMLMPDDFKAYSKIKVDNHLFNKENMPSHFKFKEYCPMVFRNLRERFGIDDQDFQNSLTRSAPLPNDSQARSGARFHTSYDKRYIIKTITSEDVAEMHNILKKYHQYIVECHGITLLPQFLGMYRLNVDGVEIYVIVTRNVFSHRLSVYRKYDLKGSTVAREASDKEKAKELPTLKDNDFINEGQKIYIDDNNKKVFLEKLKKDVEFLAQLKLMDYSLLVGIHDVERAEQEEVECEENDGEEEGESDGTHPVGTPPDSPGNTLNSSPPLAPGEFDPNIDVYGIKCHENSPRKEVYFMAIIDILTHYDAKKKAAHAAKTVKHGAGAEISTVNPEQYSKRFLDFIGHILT
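qHTS, 1536-well: enzyme/substrate mix, compound by pin tool, 5 microM ATP final; RT 60 min; ADP-Glo reagents 1 (45 min) then 2 (30 min); luminescence.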
HP1b binding inh – HP1-beta chromodomain-methylated histone interaction inhibition; P83916; AlphaScreen HP1-beta / biotin-H3K9me3 peptide binding; Potency, µM (highest dose often 114 µM), for inactives: at the highest dose activity change, negative = inhibition, usual class: inhibitors; hit rate 0.56% among 390,000; AID 540317; also: potency is read from the fitted curve at half-maximal effect; nearly all actives have a fitted effect of over 70% in size
Target sequence (P83916 whole entry, looked up): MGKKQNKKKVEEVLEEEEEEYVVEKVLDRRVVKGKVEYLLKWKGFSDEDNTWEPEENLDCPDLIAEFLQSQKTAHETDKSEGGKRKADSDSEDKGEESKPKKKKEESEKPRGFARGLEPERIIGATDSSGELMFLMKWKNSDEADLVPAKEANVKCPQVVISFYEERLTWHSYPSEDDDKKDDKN
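HP1-beta protein (50 nM final) preincubated 30 min at room temperature with biotinylated H3(1-18)K9me3 peptide (50 nM) in PBS pH 7.4, 0.01% Tween-20, then compound added for 30 min. AlphaScreen streptavidin donor/nickel chelate acceptor beads (10 ug/mL final), 30 min dark, luminescence read.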
* hit, by the source's call; ? = inconclusive; · = no result shown; ! = not confirmed by another sample; [ ] = dose if it differs, or a comment. Hits are enriched below; roughly 12% of the tested compounds scored in any of these assays. Unless noted, calls follow the shape of the dose curve; as a rule, active = well fitted curve in the direction sought with a large enough effect; inconclusive = small, poorly fitted or top-dose-only effect, or another doubt; inactive = no such curve, though single readings can be large; an effect the other way counts as inactive or inconclusive.

SMILES | BAZ2B block | JMJD2A Tudor inh | G9a inh | PLK1 PBD block | PI5P4Ka inh | HP1b binding inh
S=c1[nH]nc(-c2ccccc2)n1/N=C/c1cccc(Cl)c1 | -12% | 71µM* | · | -21% | -6 | 10%
O=S(NCc1ccco1)C12CC3CC(CC(C3)C1)C2 (stereo unspecified) | -1% | -35% | 6.3µM* | ? | · | -2%
COc1ccc2nc(NC(=O)C3CCCN3S(=O)(=O)c3ccc(C)cc3)sc2c1 (stereo unspecified) | 7% | -23% | -12% | -5% | 13 | 32%
CC(C)OC(=O)c1ccc(N2CCN(c3ccccc3F)CC2)nc1 | 31% | 56% | 127% | -15% | 13 | 82%
Cc1ccc(S(=O)(=O)N2CCN(CN3C(=O)CC4(CCCC4)C3=O)CC2)cc1 | 7% | -6% | -2% | -1% | -4 | 19%
COc1ccc(CCNC(=O)CSc2nnnn2-c2ccc(OC)c(OC)c2)cc1OC | -22% | ? | 2%[59 µM] | 13µM* | -27 | -11%
CCN(CC(=O)Nc1cccc(S(=O)(=O)N(C)c2ccccc2)c1)Cc1cccs1 | -32% | -6% | 10%[59 µM] | -4% | -1 | 21%
CC1=CC2=NC(=O)/C(=C\c3ccc(OC(=O)c4ccco4)cc3)C(=N)N2O1 | 20% | -10% | -44% | -4% | 2 | 20%
CC1(C)OC1COc1c2ccoc2cc2oc(=O)ccc12 (stereo unspecified) | -7% | -21% | 0% | -6% | -2 | 18%
Cc1cccc(-c2nc(C#N)c(N3CCCCCC3)o2)c1 | 13µM* | ? | ? | -8% | · | ?
CC(CN1c2ccccc2Sc2ccccc21)N(C)C (stereo unspecified) | 45µM* | ? | 15µM*! | -18% | -5 | -14%
COc1ccc(S(=O)(=O)N2CCN(Cc3nc4ccc(C)cc4o3)CC2)cc1 | -16% | -11% | 13%[59 µM] | · | · | 15%
Cn1c(=O)c2c(n(Cc3ccccc3)c1=O)NC(=O)C2CC(=O)O (stereo unspecified) | -4% | -6% | 45µM* | -11% | -4 | 50%
C=C(C)CNC(=S)Nc1cccc2cnccc12 | 34% | -1% | 25% | -19% | 1 | 54%
O=C(C=C(O)c1ccc(Cl)cc1)C(=O)NNC(=O)C(O)(c1ccccc1)c1ccccc1 | · | ? | · | -15% | ? | -18%
CCCC(=O)Nc1c(-c2ccccc2)[nH][nH]c1=O | · | · | · | -24% | 2 | ·
Cc1ccc(CN=c2c([N+](=O)[O-])nn(-c3cccc(C)c3)n2O)cc1 | ? | 35µM* | -3% | 3% | 3 | ?
O=C(Nc1ccc(N2CCOCC2)c(Cl)c1)c1ccc(Cl)cc1 | -33% | -29% | -21%[59 µM] | -2% | -6 | 3%
Cc1cc2nc3s/c(=C/c4ccc(-c5ccccc5C(=O)O)o4)c(=O)n3c2cc1C | 50µM* | 32µM* | 3.5µM* | ? | -86* | ?
Cc1occc1C(=O)NNC(=O)COc1ccc(Br)cc1Br | 2% | -17% | 8%[59 µM] | -5% | -1 | 26%
COc1ccc(Oc2ncc3nc(C)c(=O)n(C[C@H]4CCCO4)c3n2)cc1 | · | · | 8%[0.501 µM] | · | · | ·
COc1ccc(NC(=O)c2oc3ccccc3c2NC(=O)Cc2ccc(F)cc2)c(OC)c1 | 3% | -4% | -19%[59 µM] | · | · | 44%
Cc1ccc(NCc2ccccc2O)cc1 | ? | ? | -6%[2.33 µM] | 3% | · | -4%
C(COC1CC2CC1C1C2CC2OC21)OC1CC2CC1C1C2CC2OC21 (stereo unspecified) | · | -10% | · | -9% | -1 | 6%
COc1ccc(-c2nc(N)n(C(=O)c3ccccc3)n2)cc1 | -21% | -4% | -26% | -6% | -1 | 34%
SMILES | BAZ2B block | JMJD2A Tudor inh | G9a inh | PLK1 PBD block | PI5P4Ka inh | HP1b binding inh
Cc1ccc(C(=O)CSc2nc3ccccc3c(=O)[nH]2)cc1 | 10% | 6% | 45µM* | 0% | -4 | 28%
N#CCc1nc2ccc(S(=O)(=O)N3CCOCC3)cc2s1 | -21% | -26% | -29% | -20% | -64* | 24%
CC(C)C[C@H]1CN(CCCC[C@@H]2CNC(=O)C(=O)N2CCc2ccccc2)C(=O)C(=O)N1CCC1CCCCC1 | · | · | · | -13% | -14 | ·
CCC(C)[C@@H](NC(=O)OC(C)(C)C)c1nnc(S(=O)(=O)Cc2cccc(C)c2)o1 (stereo partly specified) | 2% | -14% | ? | 8.4µM* | 11 | 61%
O=C/C(=C\Nc1ccccn1)c1nc2ccccc2o1 | 79µM* | 40µM* | 1%[59 µM] | -9% | · | 9%
CCOc1ccc(N=Nc2c(=O)[nH]n3c(C)cc(C)nc23)cc1 | ? | ? | 7.1µM* | -2% | -11 | ?
O=c1cc(CN2CCc3ccccc32)nc2sccn12 | -5% | 18µM* | 32µM* | -11% | -7 | ?
CCOc1ccc(NC(=O)C2CCN(c3nnc(-n4c(C)ccc4C)s3)CC2)cc1 | -2% | -14% | 7%[59 µM] | · | · | 22%
COC(=O)c1c(-c2cccs2)csc1NC(=O)COc1ccc(C)cc1 | -13% | -2% | ? | · | · | -7%
CCN(CCCNC(=O)CSc1cc(=O)n(C)c2ccccc12)c1ccccc1 | · | ? | ? | · | · | 11%
CCOC(=O)c1c(-c2ccccc2)csc1NC(=O)C1CCCO1 (stereo unspecified) | 1% | -14% | ? | 24µM* | · | -26%
O=C(N/N=C/c1ccc(C(F)(F)F)cc1)c1ccc(O)cc1 | -7% | -8% | 10% | -14% | -5 | 33%
COCCn1c(-c2ccc(-c3ccccc3Cl)o2)nc2c1c(=O)[nH]c(=O)n2CC(C)C | 1% | -28% | 22µM* | -5% | · | 11%
CCNC(=S)N1CCN(c2ccc([N+](=O)[O-])cc2)CC1 | -25% | -18%[11.4 µM] | -1% | 30µM* | -13 | -23%
O=C(Nc1nncs1)c1cc(-c2ccncc2)nc2ccc(Cl)cc12 | -5% | -2% | 50µM* | ? | -14 | 33%
CCN(CC)c1ccc(/C=C/c2cccc[n+]2C)c(OC)c1 | 50µM* | 18µM* | 35µM* | 51% | ? | -18%
CCOC(=O)C1CCCN(C/C=C/c2ccccc2)C1 (stereo unspecified) | ? | 22µM* | 40µM* | -14% | 0 | ?
COC(=O)C[C@@H]1C=C[C@@H](NC(=O)c2ccccc2F)[C@@H](CO)O1 | · | · | · | -6% | -1 | ·
CCC(=O)N1CCc2cc(S(=O)(=O)CCC(=O)Nc3ccc(Cl)c(C(F)(F)F)c3)ccc21 | · | 1% | ? | · | · | 44%
COc1cc(-c2nc(-c3ccccc3)c(-c3cccs3)[nH]2)cc(OC)c1O | 50µM* | 45µM* | -6%[12.7 µM] | -4% | -1 | ?
CCc1ccc(NC(=O)CSc2nccn2C2CCCC2)cc1 | ? | -34% | ? | · | · | 19%

Screens: PubChem BioAssay, National Center for Advancing Translational Sciences (NCATS)
